Our source for the Potency, outcome and caspase-3 activation values is PubChem BioAssay (NCATS).

Values without a mark were called inactive. Inconclusive results are not listed. Where a call stands in place of a potency, no number is given. Activity calls are given as the source filed them. Unless noted, calls follow the shape of the dose curve; as a rule, active = well fitted activation curve with a large enough effect in the main read-out, with a control signal flat (not every such curve was filed as active); inconclusive = small, poorly fitted or top-dose-only effect, or effect the other way, or a change in a side signal; inactive = flat fitted curve, though single readings scatter.

Experiment [1] is described as follows: Cell Viability - Mesenchymal (AID 546; active = well fitted curve in the direction sought with a large enough effect; an effect the other way counts as inactive or inconclusive;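 also: cells exposed to compound for 40 hours before reading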; also: potency is read from the fitted curve at half-maximal effect). The settings on record: mesenchymal cells viability, qHTS; activity change, negative = cytotoxicity: at 91.7 µM (top of the series). In outline: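 CellTiter-Glo luminescence (intracellular ATP, 20 min room temperature) after 40 hr compound exposure at 37 °C of 1000 glomerulus-derived human kidney mesenchymal cells/well; AC50 values obtained by fitting qHTS concentration-response data to the Hill equation.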
On the technique in general: Quantitative high-throughput screening tests each substance at several concentrations.

The target of experiment [2] is 3',5'-cyclic-AMP phosphodiesterase 4B (Homo sapiens) (UniProt Q07343). As to the kind of experiment: qHTS Assay for Inhibitors of PDE-IV (AID 607). The settings on record: HEK293 ACTOne CNG channel cells, membrane potential fluorescence; series mostly up to 22.9 µM. In outline: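 Live HEK293 cells with a modified cyclic nucleotide-gated (CNG) channel report intracellular cAMP via membrane-potential dye fluorescence (ex 535/em 590 nm). Endogenous PDE-IV was targeted. Compounds were tested at up to 22.9 uM final; RO 20-1724 100 uM served as control.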

Experiment [3] in a line: Cellular Toxicity (caspase-3) HUV-EC-C (AID 656; active = well fitted curve in the direction sought with a large enough effect; an effect the other way counts as inactive or inconclusive). The conditions noted are these: HUV-EC-C cells, caspase-3 activation (apoptosis), vehicle = 0, 100 µM tamoxifen = 100%; series mostly up to 92.2 µM. Summed up: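 HUV-EC-C endothelial cells, 1000/well, were pre-incubated 5 hr at 37°C, then exposed to compounds for 16 hr at 37°C. Caspase-Glo 3/7 luminescence was read after 20 min at room temperature. AC50 came from Hill fits, normalized to DMSO and 100 uM tamoxifen.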

A short description of experiment [4]: Cellular Toxicity (caspase-3) SHSY5Y (AID 657; active = well fitted curve in the direction sought with a large enough effect; an effect the other way counts as inactive or inconclusive). The settings on record: SH-SY5Y caspase-3 activation, DMSO zero, 10 µM staurosporine = 100%; series mostly up to 91.7 µM. In outline: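 SH-SY5Y human neuroblastoma cells (1500/well) were treated with compounds for 16 h at 37 °C, then Caspase-Glo 3/7 luminescence was read after 1 h at room temperature. Data normalized to DMSO and 10 uM staurosporine; AC50 from Hill fits.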

Experiment [5] can be described thus: Cellular Toxicity (caspase-3) Mesangial (AID 660; active = well fitted curve in the direction sought with a large enough effect; an effect the other way counts as inactive or inconclusive;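 also: combined caspase 3 and 7 activity read by Caspase-Glo luminescence; cells exposed to compound for 16 h before the caspase read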). The conditions noted are these: mesangial cells, normalized: DMSO 0%, 100 µM tamoxifen 100%; series mostly up to 91.7 µM. In outline:
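Caspase 3/7 activation measured by Caspase-Glo 3/7 luminescence (20 min, room temperature) following 16 h exposure of mesangial cells (1000/well); AC50 from Hill-equation fit, normalized to DMSO and 100 uM tamoxifen.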

A short description of experiment [6]: Cellular Toxicity (caspase-3) HepG2 (AID 654; active = well fitted curve in the direction sought with a large enough effect; an effect the other way counts as inactive or inconclusive;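 also: cells exposed to compound for 16 hours before reading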). The settings on record: HepG2 caspase-3 activation, luminescence, 0% = DMSO only, 100% = tamoxifen; series mostly up to 92.2 µM. Summed up:
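Caspase 3/7 activation is measured as a luminescence increase (aminoluciferin substrate) after 16 h compound exposure of human hepatocarcinoma HepG2 cells. AC50 values are Hill fits, scaled between DMSO baseline and 100 uM tamoxifen stimulation.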

Experiment [7] in a line: Cellular Toxicity (caspase-3) Jurkat (AID 655; active = well fitted curve in the direction sought with a large enough effect; an effect the other way counts as inactive or inconclusive;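 also: cells exposed to compound for 16 h at 37 °C before reading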). The settings on record: Jurkat caspase-3 activation, luminescence; series mostly up to 92.2 µM. Summed up: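 Jurkat cells (5000/well) in complete medium were treated with compounds for 16 hr at 37 °C, then Caspase-Glo 3/7 luminescence was read after 20 min at room temperature. Data normalized to DMSO (basal) and 100 uM tamoxifen (100%); AC50 from Hill fit.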

Experiment [8] in a line: Cellular Toxicity (caspase-3) BJ (AID 658; active = well fitted curve in the direction sought with a large enough effect; an effect the other way counts as inactive or inconclusive). The conditions noted are these: BJ fibroblasts, luminescence, normalized: DMSO 0%, staurosporine 100%; series mostly up to 91.7 µM. In outline: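 Caspase-Glo 3/7 luminescence, read 1 hr after reagent at room temperature, in normal BJ fibroblasts exposed 16 hours at 37 °C. AC50 values from Hill-equation concentration-response, scaled between DMSO basal and 10 uM staurosporine as 100%.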

Experiment [9] can be described thus: Cellular Toxicity (caspase-3) MRC-5 (AID 659; active = well fitted curve in the direction sought with a large enough effect; an effect the other way counts as inactive or inconclusive). The conditions noted are these: MRC-5 cells, luminescence; Potency: caspase-3 activation; series mostly up to 91.7 µM. In outline:
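Luminescent Caspase-Glo 3/7 read-out (1 h, room temperature) after a 16 h, 37 °C compound exposure of MRC-5 lung fibroblasts at 1500 cells/well. Concentration-response AC50 from Hill equation; 0% DMSO, 100% 10 uM staurosporine.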

Experiment [10] can be described thus: Cellular Toxicity (caspase-3) SK-N-SH (AID 661; active = well fitted curve in the direction sought with a large enough effect; an effect the other way counts as inactive or inconclusive). The settings on record: SK-N-SH caspase-3 activation, qHTS; caspase-3 activation: at 91.7 µM (top of the series), DMSO as zero, staurosporine as full. In outline:
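Caspase 3/7 activation was read by luminogenic substrate cleavage after 16 hour treatment of SK-N-SH cells. Signal was scaled between DMSO and 10 uM staurosporine, and concentration-response data were fitted with the Hill equation for AC50.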

Chain of 3',5'-cyclic-AMP phosphodiesterase 4B (Homo sapiens) (Q07343 whole entry, looked up): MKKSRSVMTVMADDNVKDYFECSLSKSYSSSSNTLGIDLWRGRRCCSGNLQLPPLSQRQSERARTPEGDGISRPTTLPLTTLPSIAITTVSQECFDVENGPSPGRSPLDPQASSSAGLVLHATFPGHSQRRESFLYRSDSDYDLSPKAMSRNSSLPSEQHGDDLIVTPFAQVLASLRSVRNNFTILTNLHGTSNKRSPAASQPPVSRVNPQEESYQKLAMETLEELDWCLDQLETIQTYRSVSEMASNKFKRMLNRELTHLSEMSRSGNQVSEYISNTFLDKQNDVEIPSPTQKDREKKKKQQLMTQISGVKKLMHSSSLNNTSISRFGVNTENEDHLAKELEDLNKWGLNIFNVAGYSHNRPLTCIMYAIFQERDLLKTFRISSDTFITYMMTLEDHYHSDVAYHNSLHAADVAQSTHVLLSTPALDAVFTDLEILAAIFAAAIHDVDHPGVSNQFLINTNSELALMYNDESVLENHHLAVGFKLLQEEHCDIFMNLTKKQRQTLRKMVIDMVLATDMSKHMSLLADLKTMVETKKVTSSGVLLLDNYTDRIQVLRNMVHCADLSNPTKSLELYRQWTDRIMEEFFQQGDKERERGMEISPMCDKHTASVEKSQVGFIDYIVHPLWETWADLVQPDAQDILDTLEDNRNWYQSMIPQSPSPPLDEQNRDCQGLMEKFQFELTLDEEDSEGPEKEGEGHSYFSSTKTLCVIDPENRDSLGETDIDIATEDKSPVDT

As for `Nc1nc(N)c2nc(-c3ccccc3)c(N)nc2n1`, the Potency in experiment [1] is 25.1 µM (active). In [2], the Potency entry is “inactive”. Also, the outcome in [3], in experiment [4] and in [5] was inactive.

For `CCc1cccc(N(C)C(N)=Nc2cccc3ccccc23)c1`, the Potency result in experiment [2] was “inactive”.

With `Cc1ccc(=O)n(-c2ccccc2)c1`, the Potency entry in experiment [2] is “inactive”.

Regarding `NC(N)=NC(=O)Cc1c(Cl)cccc1Cl`, the Potency entry in [2] was “inactive”.

`COc1ccc(CN(CCN(C)C)c2ccccn2)cc1`: the Potency result in [1], in experiment [2], in experiment [7] and in experiment [9] was “inactive” throughout. For the same compound, the compound was called inactive in [6], in [3], in experiment [4], in [8] and in [5]. Also, the caspase-3 activation in experiment [10] is -0.853%.

As for `CC1=NS(=O)(=O)c2cc(Cl)ccc2N1`, the Potency result in experiment [2] is “inactive”.

For the compound `Brc1c(NC2=NCCN2)ccc2nccnc12`, in experiment [2], the Potency entry was “inactive”.

Turning to `CN1CCN(C2=Nc3ccccc3Oc3ccc(Cl)cc32)CC1`, in [2], the Potency entry is “inactive”.

For the compound `COc1cc(Cc2cnc(N)nc2N)cc(OC)c1OC`, the Potency result in experiment [1], in experiment [2], in experiment [7] and in [9] was “inactive” each time. Moreover, the outcome in experiment [6], in experiment [3], in experiment [4], in experiment [8] and in [5] was inactive. Also, the caspase-3 activation in [10] is 0.291%.

On to `c1cnc(N2CCN(Cc3ccc4c(c3)OCO4)CC2)nc1`, for which the Potency result in experiment [2] is “inactive”.

`O=C1CC2(CCCC2)CC(=O)N1CCCCN1CCN(c2ncccn2)CC1`: the Potency result in [2] is “inactive”.

On to `CCN(CC)CCNC(=O)c1ccc(NC(C)=O)cc1`, for which the Potency result in experiment [2] is “inactive”.

With `NC(=Nc1ccccc1)Nc1ccccc1`, the Potency result in [1], in experiment [7] and in experiment [9] was “inactive” throughout. Also, the compound was called inactive in [6], in experiment [3], in experiment [4], in experiment [8] and in [5]. Further, the caspase-3 activation in experiment [10] is 0.122%.

With `CNCCCN1c2ccccc2CCc2ccccc21`, the Potency result in [2] was “inactive”.

Consider `CCn1nc(C(=O)O)c(=O)c2cc3c(cc21)OCO3`, for which, in [2], the Potency result is “inactive”.

On to `C[n+]1cc2c3c(ccc2c2ccc4cc5c(cc4c21)OCO5)OCO3`, for which the Potency result in [2] is “inactive”.

As for `CC(C)(Oc1ccc(CCNC(=O)c2ccc(Cl)cc2)cc1)C(=O)O`, in experiment [2], the Potency entry is “inactive”.

For the compound `CN(C(=O)CCCOc1ccc2[nH]c(=O)ccc2c1)C1CCCCC1`, the Potency result in [2] is “inactive”.

In the case of `CN/C(=C\[N+](=O)[O-])NCCSCc1ccc(CN(C)C)o1`, the Potency entry in experiment [2] was “inactive”.

On to `Cc1nc2c([nH]1)c(=O)n(C)c(=O)n2Cc1ccco1`, for which the Potency entry in experiment [2] is “inactive”.

As to `O=C(O)CN(CCOCCOCCN(CC(=O)O)CC(=O)O)CC(=O)O`, the Potency entry in experiment [2] is “inactive”.

As for `CC(C)[N+](C)(CCOC(=O)C1c2ccccc2Oc2ccccc21)C(C)C`, the Potency entry in [2] was “inactive”.

As to `CSc1ccc(C(=O)c2[nH]c(=O)[nH]c2C)cc1`, the Potency entry in experiment [2] was “inactive”.

`CCn1cc(C(=O)O)c(=O)c2cc3c(cc21)OCO3`: the Potency result in [2] was “inactive”.

On to `CC[N+](C)(C)c1cccc(O)c1`, for which, in [2], the Potency entry is “inactive”.

Take `COCC(=O)O[C@]1(CCN(C)CCCc2nc3ccccc3[nH]2)CCc2cc(F)ccc2[C@@H]1C(C)C`: the Potency result in experiment [2] was “inactive”.

`CCCCNc1ccc(C(=O)OCCN(C)C)cc1`: in experiment [2], the Potency entry was “inactive”.

In the case of `c1cc(CN2CCCCC2)cc(OCCCNc2nc3ccccc3s2)c1`, the Potency result in experiment [2] is “inactive”.

As to `CCN(CC)CCOCCOC(=O)C1(c2ccccc2)CCCC1`, the Potency result in experiment [2] was “inactive”.

`COc1ccc([C@@H]2Sc3ccccc3N(CCN(C)C)C(=O)[C@@H]2OC(C)=O)cc1`: the Potency entry in experiment [2] was “inactive”.

With `COC(=O)[C@@H](N)Cc1ccc(O)c(O)c1`, the Potency result in experiment [2] is “inactive”.

`CCNC(=O)N1CCN(CCCC(c2ccc(F)cc2)c2ccc(F)cc2)CC1`: the Potency entry in [2] was “inactive”.

For `CC1=C(C)C(=O)C(CCCCC#CCCCC#CCO)=C(C)C1=O`, in experiment [2], the Potency result was “inactive”.

With `Cc1nc2ccccn2c(=O)c1CCN1CCC(C(=O)c2ccc(F)cc2)CC1`, the Potency entry in experiment [2] is “inactive”.

With `CN(C)C(=O)Oc1ccc[n+](C)c1`, the Potency entry in [2] is “inactive”.

Consider `CC(=O)Nc1nnc(S(N)(=O)=O)s1`, for which, in experiment [2], the Potency entry is “inactive”.

With `FC(F)(F)c1ccccc1-n1ccnc1`, the Potency result in experiment [2] was “inactive”.

For the compound `CN1CCN(CC(=O)N2c3ccccc3C(=O)Nc3cccnc32)CC1`, the Potency entry in experiment [2] is “inactive”.

For `NCCCNCCSP(=O)(O)O`, the Potency entry in experiment [2] was “inactive”.

As to `CN(C)CCCN1c2ccccc2Sc2ccc(C(F)(F)F)cc21`, in [2], the Potency result is “inactive”.

As for `C#CCN(C)CCCOc1ccc(Cl)cc1Cl`, the Potency result in experiment [2] was “inactive”.

In the case of `CCN(CC)CCNC(=O)c1cc(S(C)(=O)=O)ccc1OC`, in experiment [2], the Potency entry is “inactive”.

Turning to `CCN(CC)CC(=O)Nc1c(C)cccc1C`, in experiment [2], the Potency entry was “inactive”.

Turning to `CN(C)CCCN1c2ccccc2Sc2ccccc21`, the Potency entry in experiment [2] is “inactive”.

As to `C[N+](C)(C)CCCCCCCCCC[N+](C)(C)C`, the Potency entry in experiment [2] is “inactive”.

Turning to `CCN1CCC[C@H]1CNC(=O)c1c(O)c(Cl)cc(Cl)c1OC`, the Potency entry in experiment [2] was “inactive”.

In the case of `CN(C)CCOC(=O)COc1ccc(Cl)cc1`, in experiment [2], the Potency entry is “inactive”.

As to `CCC(=O)c1ccc2c(c1)N(CCCN(C)C)c1ccccc1S2`, the Potency result in experiment [2] was “inactive”.

As for `CCCCCCCC/C=C\CCCCCCCC(=O)NCc1ccc(O)c(OC)c1`, the Potency entry in [2] is “inactive”.

`CCCC(C(=O)OCCN(CC)CC)(c1ccccc1)c1ccccc1`: the Potency result in experiment [2] was “inactive”.

For `O=C(O)CN(CCN(CC(=O)O)CC(=O)O)CCN(CC(=O)O)CC(=O)O`, the Potency result in experiment [2] is “inactive”.

With `Cc1ccc(S(=O)(=O)NC(=O)NN2CCCCCC2)cc1`, the Potency result in [2] is “inactive”.

As for `CCCOc1ccccc1-c1nc2n[nH]nc2c(=O)[nH]1`, in experiment [2], the Potency entry is “inactive”.
